Assay results published in PubChem BioAssay (NCI).
This is part of a sample that, as a whole, favours compounds with a hit. Of some 79,000 tested, about 15% had one in any assay. Active and inactive are the calls of the source. Cut-off read from the data, not from the text of the source: active = growth inhibition above about 70%; inactive = the rest.

Assays:
[1] = NCI Yeast Anticancer Drug Screen. Data for the rad50 strain (AID 155);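 note: 0% = growth of vehicle-only cultures of the same strain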; settings: S. cerevisiae rad50 strain growth inhibition, active compounds read high
Summary of the method: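 Compounds were tested on a yeast strain with an engineered DNA damage repair alteration; the reported value is growth inhibition normalised to vehicle treatment.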

[2] = NCI Yeast Anticancer Drug Screen. Data for the mec2-1 strain (AID 157); settings: S. cerevisiae mec2-1 strain, active compounds read high
Summary of the method: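 Yeast mec2-1 mutant treated with compound. Readout: growth inhibition vs vehicle controls.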

[3] = NCI Yeast Anticancer Drug Screen. Data for the sgs1 mgt1 strain (AID 161);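 note: 0% = growth of cultures given vehicle only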; settings: S. cerevisiae sgs1 mgt1 strain, active compounds read high
Summary of the method: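 Test agents were incubated with a DNA-repair-mutant yeast strain. Growth was then read and compared against vehicle-treated controls.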

[4] = NCI Yeast Anticancer Drug Screen. Data for the cln2 rad14 strain (AID 165);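 note: 0% = growth equal to vehicle treated cultures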; settings: S. cerevisiae cln2 rad14 strain, active compounds read high
Summary of the method: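 cln2 rad14 yeast strain; compound exposure; growth inhibition read vs vehicle controls.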

[5] = NCI Yeast Anticancer Drug Screen. Data for the bub3 strain (AID 167); settings: S. cerevisiae bub3 mutant strain, active compounds read high
Summary of the method: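 Growth of a checkpoint-deficient yeast mutant is measured after compound exposure. Values represent inhibition relative to vehicle.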

[6] = NCI Yeast Anticancer Drug Screen. Data for the mlh1 rad18 strain (AID 175); settings: S. cerevisiae mlh1 rad18 strain growth inhibition, active compounds read high
Summary of the method: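 Yeast w/ defined DNA-repair lesions; compound exposure; growth vs vehicle controls → % inhibition.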

[7] = at 5.0 µM (retest, dose inferred, filed as 0.5)
[8] = at 50.0 µM (retest, dose inferred, filed as 5.0)

Measured: growth inhibition

C[C@]12C[C@@H](c3ccccc3)Nc3ccccc3N1C(c1ccccc1)=NO2
active: [2]; [8] 74% | [2]; at 50.0 µM 74.8% | [3]; [8] 70% | [3]; at 50.0 µM 81% | [5]; [8] 81% | [6]; [8] 75% | [6]; at 50.0 µM 73.5%
inactive: [1]; [7] -4% | [1]; [8] 68% | [1]; at 50.0 µM 61% | [2]; [7] 10% | [3]; [7] -13% | [4]; [7] 5% | [4]; [8] 55% | [4]; at 50.0 µM 37.2% | [5]; [7] -7% | [5]; at 50.0 µM 62% | [6]; [7] -19%

OC1OCC(OCc2ccccc2)C(OCc2ccccc2)C1OCc1ccccc1 (configuration not stated)
active: [1]; at 50.0 µM 97.4% | [2]; at 50.0 µM 96.9% | [3]; at 50.0 µM 96.7% | [4]; at 50.0 µM 81.5% | [5]; at 50.0 µM 97.7% | [6]; [8] 86% | [6]; at 50.0 µM 98.5%
inactive: [1]; [7] -4% | [1]; [8] 61% | [2]; [7] -25% | [2]; [8] 59% | [3]; [7] -3% | [3]; [8] 68% | [4]; [7] -3% | [4]; [8] 59% | [5]; [7] -5% | [5]; [8] 51% | [6]; [7] 10%

COC(=O)c1ccc2ccccc2c1
inactive: [1]; [7] 5% | [1]; [8] 15% | [1]; at 50.0 µM 47% | [2]; [7] -1% | [2]; [8] 4% | [2]; at 50.0 µM 28.1% | [3]; [7] 1% | [3]; [8] 4% | [3]; at 50.0 µM 22.4% | [4]; [7] 2% | [4]; [8] -4% | [4]; at 50.0 µM 24.6% | [5]; [7] 5% | [5]; [8] 29% | [6]; [7] 5% | [6]; [8] 11% | [6]; at 50.0 µM 34.3%
active: [5]; at 50.0 µM 80.2%

CCCCC(=S)N1CCN(c2ccccc2)CC1
active: [1]; at 50.0 µM 90.3% | [3]; at 50.0 µM 92.1% | [5]; at 50.0 µM 81.7% | [6]; at 50.0 µM 87.8%
inactive: [1]; [7] -3% | [1]; [8] -8% | [2]; [7] 10% | [2]; [8] 12% | [2]; at 50.0 µM 62.2% | [3]; [7] 5% | [3]; [8] 9% | [4]; [7] -1% | [4]; [8] -14% | [4]; at 50.0 µM 14.9% | [5]; [7] 2% | [5]; [8] 20% | [6]; [7] -2% | [6]; [8] -9%

CC1C/C(=C\c2ccc(O)c(O)c2)C(=O)/C(=C/c2ccc(O)c(O)c2)C1 (configuration not stated)
active: [1]; [8] 71% | [6]; [8] 84%
inactive: [1]; [7] 22% | [1]; at 50.0 µM 52.4% | [2]; [7] 20% | [2]; [8] 67% | [2]; at 50.0 µM 32.3% | [3]; [7] 17% | [3]; [8] 66% | [3]; at 50.0 µM 47.5% | [4]; [7] 7% | [4]; [8] 65% | [4]; at 50.0 µM 41% | [5]; [7] 16% | [5]; [8] 67% | [5]; at 50.0 µM 19.9% | [6]; [7] 27% | [6]; at 50.0 µM 21.6%

C=CCc1cc(Cl)ccc1O
active: [2]; at 50.0 µM 79% | [3]; at 50.0 µM 83.5%
inactive: [1]; [7] 1% | [1]; [8] 51% | [1]; at 50.0 µM 37.6% | [2]; [7] -2% | [2]; [8] 27% | [3]; [7] 1% | [3]; [8] 40% | [4]; [7] 1% | [4]; [8] 14% | [4]; at 50.0 µM 61.2% | [5]; [7] 0% | [5]; [8] 19% | [5]; at 50.0 µM 38.7% | [6]; [7] 1% | [6]; [8] 51% | [6]; at 50.0 µM 36.4%

CSc1nc2ccccc2s1
inactive: [1]; [7] -5% | [1]; [8] 8% | [1]; at 50.0 µM 24.1% | [2]; [7] -2% | [2]; [8] 3% | [2]; at 50.0 µM 23.3% | [3]; [7] -1% | [3]; [8] 4% | [3]; at 50.0 µM -19.4% | [4]; [7] 4% | [4]; [8] 0% | [4]; at 50.0 µM 43.9% | [5]; [7] -3% | [5]; [8] -1% | [5]; at 50.0 µM -8.3% | [6]; [7] -3% | [6]; [8] 5% | [6]; at 50.0 µM 4.2%

C(=Nc1ccccc1)c1cn(Cc2ccccc2)c2ccccc12
active: [1]; [7] 90% | [1]; [8] 95% | [1]; at 50.0 µM 83.1% | [2]; [7] 99% | [2]; [8] 99% | [3]; [7] 99% | [3]; [8] 99% | [4]; [7] 100% | [4]; [8] 99% | [5]; [7] 99% | [5]; [8] 99% | [6]; [7] 99% | [6]; [8] 97%
inactive: [2]; at 50.0 µM -10.2% | [3]; at 50.0 µM 64.7% | [4]; at 50.0 µM -12.6% | [5]; at 50.0 µM 11.6% | [6]; at 50.0 µM 36.9%

Cc1ccc(NCCN(C)C)c2c(=O)c3ccc(O)cc3sc12
inactive: [1]; [7] 56% | [2]; [7] -3% | [3]; [7] -1% | [4]; [7] -3% | [4]; at 50.0 µM 63.5% | [5]; [7] -1% | [6]; [7] 5%
active: [1]; [8] 96% | [1]; at 50.0 µM 98.5% | [2]; [8] 82% | [2]; at 50.0 µM 98.9% | [3]; [8] 88% | [3]; at 50.0 µM 93% | [4]; [8] 85% | [5]; [8] 84% | [5]; at 50.0 µM 98.2% | [6]; [8] 94% | [6]; at 50.0 µM 99.2%
